# Results as given in PubChem BioAssay AID2528 (National Center for Advancing Translational Sciences (NCATS), 2010).
# Where “and” joins values, the source holds several entries; their conditions need not be identical. Identical values can stand only once. In all, about 350,000 compounds went through this assay and about 700 (0.2%) were called active. Where a call stands in place of a potency, no number is given. For the sample, actives were picked, then their nearest neighbours and some compounds at random. Values without a mark were called inactive. Calls follow the shape of the dose curve; as a rule, active = well fitted inhibition curve with a large enough effect; inconclusive = small, poorly fitted or top-dose-only effect; inactive = flat fitted curve, though single readings scatter.
# Target: RecQ-like DNA helicase BLM (Homo sapiens) (UniProt P54132)
# Sequence (P54132 whole entry, looked up): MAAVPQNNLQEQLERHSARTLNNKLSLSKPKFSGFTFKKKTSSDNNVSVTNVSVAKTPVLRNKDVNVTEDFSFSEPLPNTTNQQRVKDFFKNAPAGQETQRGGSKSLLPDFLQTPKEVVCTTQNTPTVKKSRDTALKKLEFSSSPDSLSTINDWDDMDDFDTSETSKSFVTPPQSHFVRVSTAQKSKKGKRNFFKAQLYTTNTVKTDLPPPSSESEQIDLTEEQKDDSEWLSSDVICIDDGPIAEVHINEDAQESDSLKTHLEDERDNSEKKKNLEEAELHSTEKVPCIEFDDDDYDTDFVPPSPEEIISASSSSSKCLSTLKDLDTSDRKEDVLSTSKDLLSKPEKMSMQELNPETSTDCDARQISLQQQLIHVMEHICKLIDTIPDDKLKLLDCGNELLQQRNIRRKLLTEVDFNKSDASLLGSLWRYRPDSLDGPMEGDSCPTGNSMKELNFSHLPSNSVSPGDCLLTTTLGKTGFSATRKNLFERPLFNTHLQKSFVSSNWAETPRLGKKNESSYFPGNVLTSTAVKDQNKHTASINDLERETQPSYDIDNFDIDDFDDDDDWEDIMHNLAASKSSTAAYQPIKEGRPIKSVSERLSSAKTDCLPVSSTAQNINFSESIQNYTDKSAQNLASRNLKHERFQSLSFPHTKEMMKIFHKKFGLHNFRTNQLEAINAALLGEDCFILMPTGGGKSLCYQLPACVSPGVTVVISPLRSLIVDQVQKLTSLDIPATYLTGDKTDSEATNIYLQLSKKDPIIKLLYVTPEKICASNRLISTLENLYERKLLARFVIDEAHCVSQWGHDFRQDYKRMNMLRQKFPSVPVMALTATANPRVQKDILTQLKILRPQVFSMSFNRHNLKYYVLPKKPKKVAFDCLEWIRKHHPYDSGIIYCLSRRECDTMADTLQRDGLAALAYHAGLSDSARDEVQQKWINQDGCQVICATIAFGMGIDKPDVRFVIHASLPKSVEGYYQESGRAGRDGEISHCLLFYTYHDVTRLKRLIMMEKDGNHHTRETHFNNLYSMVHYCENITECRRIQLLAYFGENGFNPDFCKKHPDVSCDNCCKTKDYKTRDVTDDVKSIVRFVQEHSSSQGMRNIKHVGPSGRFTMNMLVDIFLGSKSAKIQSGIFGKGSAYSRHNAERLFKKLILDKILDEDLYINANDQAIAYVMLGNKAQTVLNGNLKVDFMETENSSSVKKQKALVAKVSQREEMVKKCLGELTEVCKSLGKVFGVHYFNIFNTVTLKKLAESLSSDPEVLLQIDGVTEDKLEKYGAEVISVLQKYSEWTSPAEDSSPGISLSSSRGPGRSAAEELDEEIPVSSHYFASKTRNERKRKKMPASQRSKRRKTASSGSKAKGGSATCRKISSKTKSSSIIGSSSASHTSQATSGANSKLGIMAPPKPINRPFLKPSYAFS
# Assay: qHTS Assay for Inhibitors of Bloom's syndrome helicase (BLM); also: nearly all actives have a fitted effect of over 35% in size
# Details: recombinant BLM DNA unwinding, fluorescence dequenching; series mostly up to 56.1 µM
# Potency is read from the fitted curve at half-maximal effect.
Compound,Potency,"activity change, negative = inhibition"
Cc1ccc(NS(=O)(=O)c2ccc(N/N=C/c3ccccc3OCC(=O)O)c([N+](=O)[O-])c2)c(C)c1,7.08 µM (active),
CCOC(=O)Cn1c(=O)sc2cccc(Cl)c21,inactive,
Cc1cc(N=Nc2ccc3ccccc3c2)ccc1O,inactive,
COc1ccc(/C=C2/SC(=O)N(CCCCCC(=O)Nc3ccccc3C(=O)O)C2=S)cc1,inactive,
N#Cc1c(N2CCCCC2)nc(N)c2c(N)nc(SCC(=O)O)cc12,28.2 µM (active),
CCCC(=O)Nc1ccc(NC(=O)c2sc3ccccc3c2Cl)cc1,inactive,
CCC(C)[C@@H](N)C(=O)O (some centres not stated),inactive,
O=c1cc(-c2ccc(O)cc2)oc2c(-c3cc(-c4cc(=O)c5c(O)cc(O)cc5o4)ccc3O)c(O)ccc12,inactive,
C=CC1=C2C=C(C3CC3)N(C(CO)CO)C=C2C(=O)C(C)(OC(=O)c2ccco2)C1=O (configuration not stated),,-12.4% [at 12.4 µM]
C/C=C/C=N/NC(=O)c1ccncc1,inactive,
COC(=O)[C@H]1C[C@@H]1[C@H](NC(=O)Oc1ccc(F)cc1)c1ccccc1,inactive,
CCCc1nc2c(c(=O)c3ccccc3n2C)c(=O)n1C1CCCCCC1,inactive,
COc1ccc(-c2nc3c(c4c2C[C@H](c2ccccc2)OC4)CN(C(=O)c2cccnc2)CC3)c(C)c1,,0.694% [at 12.4 µM]
CC(C)Cn1c(N)c(C(=O)NCc2cccs2)c2nc3ccccc3nc21,31.6 µM (active),
COc1ccccc1CNc1cc(-c2ccccc2CN(C)C)ncn1,inactive,
FC(F)(F)c1ccccc1-c1cc(NCc2ccccc2)ncn1,inactive,
C[C@@H]1C[C@H]2[C@@H]3C[C@H](F)C4=CC(=O)C=C[C@@]4(C)[C@]3(F)[C@H](O)C[C@]2(C)[C@@]1(O)C(=O)CO,inactive,
C/C(CCN1CCCCc2nc(C)c(C)cc21)=N\O[C@@H](C)c1cn([C@@H]2COC[C@@H]2O)nn1,,3.53% [at 12.4 µM]
COC(=O)CC1c2ccccc2C(Cc2ccc(OC)cc2)=C(C)N1C(=O)OC (configuration not stated),,1.25% [at 12.4 µM]
COC(=O)[C@@H]1C[C@@]2(O)[C@H](O)[C@H](O)[C@H](O)C[C@H]2N1CC1CCCCC1,inactive,
CCc1c2c(nc3ccc(O)cc13)-c1cc3c(c(=O)n1C2)COC(=O)[C@]3(O)CC,inactive,
COc1cc(NS(=O)(=O)c2ccc3c(c2)OCC(C(=O)N2CCCC2)O3)cc(OC)c1 (configuration not stated),inactive,

Compound,Potency,"activity change, negative = inhibition"
CCC(C)NC(=O)c1c(N)n(/N=C/c2cccs2)c2nc3ccccc3nc12 (configuration not stated),inactive,
COCCNC(=O)Nc1ccc2nc(-c3ccco3)c(-c3ccco3)nc2c1,12.6 µM (active),
COC(=O)[C@@]1(C)C=C[C@@H](Cc2ccccc2)N1C(C)=O,inactive,
O=C(c1cnccn1)N1CCC[C@@]2(CCN(Cc3ccncc3)C2)C1,inactive,
CCOc1[nH]n(-c2ccc(Cl)cc2)c(=O)c1C=Nc1ccc(O)cc1,inactive,
O=C(Nc1cc(C(=O)Nc2ccc(S(=O)(=O)O)cc2)cc(C(=O)Nc2ccc(S(=O)(=O)O)cc2)c1)Nc1cc(C(=O)Nc2ccc(S(=O)(=O)O)cc2)cc(C(=O)Nc2ccc(S(=O)(=O)O)cc2)c1,inactive,
CCC[C@@H]1C[C@@]1(CCC)C(NS(=O)(=O)c1cccc2cccnc12)c1ccc(Cl)cc1 (some centres not stated),inactive,
COC(=O)[C@@]1(Cc2ccc(OC)cc2)[C@H]2c3cc(C(=O)N4CCCC4)n(Cc4ccc(C(F)(F)F)nc4)c3C[C@H]2CN1C(=O)c1ccccc1,inactive,
Oc1c(C(c2ccc(F)cc2)N2CCN(Cc3ccccc3)CC2)sc2nc(-c3ccco3)nn12 (configuration not stated),inactive,
CCOC(=O)c1c(C)[nH]c2c1-c1ccccc1C(=O)C2=O,2.82 µM (active),
CC(=O)OCC1OC(C#CCCCc2ccccc2)C=CC1OC(C)=O (configuration not stated),,-2.87% [at 12.4 µM] and 2.33% [at 12.4 µM]
Cc1ccc(-c2nc(SCc3ccc(Br)cc3)n3[nH]c(=O)cc3n2)cc1,28.2 µM (active),
Cn1c(COc2ccc(Cl)cc2)nc2ccccc2c1=O,inactive,
CO[C@H]1COC(=O)[C@@H](C)NC(=O)C/C=C\[C@@H](C)[C@H](OC)COC(=O)C/C=C\[C@@H]1C,,0.711% [at 12.4 µM]
O=C(c1ccco1)N1CCC[C@@]2(CCN(c3ccccc3)C2)C1,inactive,
Clc1ccccc1CSc1nnc(-c2ccco2)c(-c2ccco2)n1,14.1 µM (active),
CO[C@H]1COC(=O)[C@@H](OCc2ccccc2)/C=C\[C@H](C)[C@@H](OC)COC(=O)[C@H](OCc2ccccc2)/C=C\[C@@H]1C,,6.6% [at 12.4 µM]
C=CCN1c2ccccc2[C@]23C[C@@H](C(=O)OC)N(S(=O)(=O)c4ccc([N+](=O)[O-])cc4)C2=NC(C(=O)OC)=C(C(=O)OC)[C@H]13,,-4.61% [at 12.4 µM]
C=C1CCN(C(CC(C)C)C(=O)N2CCOCC2)S(=O)(=O)c2ccccc21 (configuration not stated),inactive,
CC(=O)N1CCC2(CCCN(Cc3ccc(C#N)cc3)C2)CC1,inactive,
COC(=O)c1cc(NC(=O)c2sc3ccccc3c2Cl)cc(C(=O)OC)c1,inactive,
O=C(CSc1nccn1Cc1ccc(Cl)cc1)NCc1ccccc1,inactive,

Compound,Potency,"activity change, negative = inhibition"
C/C=C1\C2C=C(C)CC1(N)c1ccc(=O)[nH]c1C2 (configuration not stated),inactive,
CS(=O)(=O)N1CCC2(CC1)CN(Cc1ccccc1)C2,inactive,
Cc1[nH]c2ccccc2c1C(c1ccccc1)c1cccs1 (configuration not stated),inactive,
COc1ccc(NC(=O)CSc2nc(N)c(-c3ccccc3)c(=O)[nH]2)cc1,inactive,
COc1cccc(-c2cc(NCCc3c[nH]c4ccc(OC)cc34)ncn2)c1,inactive,
CCOc1ccc(OCC)c(NC(=O)CN(c2ccc(C)cc2)S(=O)(=O)c2c(C)n[nH]c2C)c1,inactive,
O=C(c1cnccn1)N1CCC2(CCCN(Cc3ccccc3)C2)CC1,inactive,
Oc1ccc(N=Cc2sc3ccccc3c2Cl)cc1,20 µM (active),
C/C=C(\C)C(=O)OC1C(OC(=O)C2(C)OC2C)c2cc3ccc(=O)oc3cc2OC1(C)C (configuration not stated),inactive,
CCc1nn(CC(=O)NCC(C)c2ccccc2)c(=O)c2cc3occc3n12 (configuration not stated),inactive,
CN(c1ccccc1)c1nc(N)c([N+](=O)[O-])c(NCc2ccco2)n1,inactive,
Clc1ccc(C(Cn2ccnc2)OCc2ccsc2Cl)c(Cl)c1 (configuration not stated),inactive,
COc1ccc(C(=O)N2CCC3(CCCN(C(c4ccccc4)c4ccccc4)C3)CC2)cc1,inactive,
COc1ccccc1CNC(=O)C(=O)NCC(c1cccs1)S(=O)(=O)c1cccs1 (configuration not stated),inactive,
Oc1ccc(N=Cc2c(O)ccc3ccccc23)cc1,31.6 µM (active),
O=C(OCc1ccccc1)c1ccc(O)cc1,inactive,
C=C(C)CNC(=S)N/N=C/c1ccccc1OCC(=O)O,inactive,
O=c1c(CCc2ccccc2)nc2cnc(N3CCNCC3)nc2n1Cc1cccs1,inactive,
O=C(O)C(c1ccccc1)N1C(=O)/C(=C\c2ccc(-c3cccc(Cl)c3)o2)SC1=S (configuration not stated),22.4 µM (active),
O=S(O)S(=O)(=O)O,inactive,
COc1ccc(OCCCn2c(C3CC(=O)N(c4ccc(F)cc4)C3)nc3ccccc32)cc1 (configuration not stated),inactive,
CCOC(=O)C1CCCN(C(=O)Cn2ncc3c(C)n(Cc4ccc(F)cc4)c(C)c3c2=O)C1 (configuration not stated),inactive,

Compound,Potency,"activity change, negative = inhibition"
O=c1cc2nc(-c3ccccc3)nc(SCCOc3ccc(Cl)cc3)n2[nH]1,inactive,
COc1ccc(NC(=O)COc2ccc(C(=O)OCC(=O)N(C)C3CCS(=O)(=O)C3)cc2OC)cc1 (configuration not stated),inactive,
CC1(C)C=CC(=O)[C@]2(C)C1CC(=O)[C@]1(C)C2CC[C@@]2(C)C(c3ccoc3)OC(=O)C3OC321 (some centres not stated),inactive,
CCc1nc(-c2cc(S(=O)(=O)N3CCN(c4ccc(OC)cc4)CC3)ccc2OC)no1,inactive,
C#CCCCCCCCCCCCCCCCC(=O)O,inactive,
CC(=O)OC1C([N+]2(C)CCCCC2)C[C@H]2C3CC[C@H]4C[C@H](OC(C)=O)C([N+]5(C)CCCCC5)CC4(C)C3CCC12C (some centres not stated),inactive,
COC(=O)N1C(/C=C/C=C/c2ccc(OC)cc2)=Cc2ccccc2C1CC(C)=O (configuration not stated),,-6.97% [at 12.4 µM]
Cc1cccc(CNc2ccnc(-c3cccnc3)n2)c1,inactive,
CCCC[C@@H]1C[C@H]1C(NC(=O)c1ccco1)c1ccc(C(=O)OC)cc1 (some centres not stated),inactive,
OCCC(O)CO (configuration not stated),inactive,
Cc1cc(N(C)C)nc(Cl)n1,inactive,
CC1(C)OC2CC(=O)OC[C@@]23C1CC(=O)[C@]1(C)C3CC[C@@]2(C)C(c3ccoc3)OC(=O)C3O[C@@]321 (some centres not stated),inactive,
COC(=O)c1ccc2c(c1)N(CC(=O)Nc1ccc(C)c(C)c1)C(=O)c1ccccc1S2,inactive,
C[C@H]1CC[C@H](C(=O)O)N[C@@H]1c1ccc(C#Cc2ccccc2)cc1,,6.21% [at 12.4 µM]
COc1cccc([C@@H]2Oc3ccc(Br)cc3C(=O)[C@H]2OC(=O)NCCc2ccc(OC)c(OC)c2)c1,inactive,
CC(C)(O)CCC(O)[C@@](C)(O)C1CC[C@]2(O)C3=CC(=O)C4CC(O)C(O)C[C@]4(C)C3CC[C@]12C (some centres not stated),inactive,
Cc1ccc(S(=O)(=O)NC(=O)COc2ccccc2C)cc1,inactive,
COc1cc(OC)cc(-c2nnc(SCC(=O)Nc3ccc(C(=O)O)cc3)s2)c1,inactive,
O=C(CCOc1ccccc1)N(Cc1cccnc1)c1nc2ccc(Cl)cc2s1,inactive,
Cn1c(N)c(C(=O)COC(=O)c2cc(C(F)(F)F)nc3c(C(F)(F)F)cccc23)c(=O)n(C)c1=O,inactive,
CC1CN(C(=O)N2CCC(C(=O)NCc3ccco3)CC2)c2cc(Cl)ccc2O1 (configuration not stated),inactive,
